Screening results as filed in PubChem.
Compounds with a hit are over-represented: about 12% of the library has one in this group of screens.
PLK1 PBD block = qHTS for Inhibitors of PLK1-PDB (polo-like kinase 1 - polo-box domain): Primary Screen | Plk1 PBD binding of FITC phosphopeptide, fluorescence polarization | Potency, µM, usual class: inhibitors | Serine/threonine-protein kinase PLK1 (Homo sapiens), P53350 | 360,000 compounds, 2.8% hits | AID 720504, 2013; further: series mostly up to about 57 µM; nearly all actives have a fitted effect of over 65% in size
Target sequence (P53350 whole entry, looked up, the tested form may be a part): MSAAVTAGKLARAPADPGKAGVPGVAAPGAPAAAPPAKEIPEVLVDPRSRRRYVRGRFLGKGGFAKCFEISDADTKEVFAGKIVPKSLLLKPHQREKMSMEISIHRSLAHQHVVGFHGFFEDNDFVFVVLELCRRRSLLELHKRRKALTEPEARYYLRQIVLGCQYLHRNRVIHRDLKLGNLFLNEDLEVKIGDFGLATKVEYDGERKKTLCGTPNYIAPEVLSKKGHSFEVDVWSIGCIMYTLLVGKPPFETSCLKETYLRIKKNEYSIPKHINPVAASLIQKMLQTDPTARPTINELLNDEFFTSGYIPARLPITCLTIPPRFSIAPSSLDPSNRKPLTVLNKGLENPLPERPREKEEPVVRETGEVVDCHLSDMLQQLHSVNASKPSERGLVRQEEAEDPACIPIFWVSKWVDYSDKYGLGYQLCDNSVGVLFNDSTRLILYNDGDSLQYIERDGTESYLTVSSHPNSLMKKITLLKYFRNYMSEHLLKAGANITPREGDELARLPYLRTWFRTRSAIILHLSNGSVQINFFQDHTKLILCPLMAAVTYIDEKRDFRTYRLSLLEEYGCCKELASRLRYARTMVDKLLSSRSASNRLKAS
ALDH1A1 block = qHTS Assay for Inhibitors of Aldehyde Dehydrogenase 1 (ALDH1A1) | Potency, µM (doses to about 75.3 µM), most hits filed as inhibitors | Aldehyde dehydrogenase 1A1 (Homo sapiens), P00352 | Purified ALDH1A1, NADH fluorescence, propionaldehyde substrate | AID 1030, 2008 | 220,000 compounds, 7.3% hits; active means well fitted inhibition curve with a large enough effect, not every such curve was filed as active; inconclusive means small, poorly fitted or top-dose-only effect, or another doubt; inactive means no such curve, though single readings can be large or run the other way
VP16 counter = VP16 counterscreen qHTS for inhibitors of ROR gamma transcriptional activity; 310,000 compounds, 3.5% hits; Drosophila S2 Gal4-VP16 UAS-luciferase, luminescence, 20 h; Potency, µM (highest dose often 53.6 µM), most hits filed as inhibitors;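 further: Gal4-VP16 expression switched on by copper sulfate through the metallothionein promoter; nearly all actives have a fitted effect of over 50% in size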
Sfp inh = qHTS Assay for Inhibitors of Bacillus subtilis Sfp phosphopantetheinyl transferase (PPTase) | 4'-phosphopantetheinyl transferase ffp (Bacillus subtilis), Q9F4F7 | Biochemical Sfp PPTase activity, qHTS | Potency, µM, most hits filed as inhibitors | 310,000 compounds, 3.5% hits;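 further: the enzyme is Sfp with the accession as filed and its product quenches rhodamine fluorescence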
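Fluorescence-quenching assay: 15 nM Sfp-PPTase preincubated 15 min at room temperature with compound, then 5 uM rhodamine-CoA and 12.5 uM BHQ-2-labelled YbbR peptide added. Fluorescence (ex 525/em 598 nm) read at start and after 30 min; difference gives rate.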
RORgamma inh = qHTS for inhibitors of ROR gamma transcriptional activity; Nuclear receptor ROR-gamma (Mus musculus), P51450; Drosophila S2 Gal4-RORgamma UAS-luciferase reporter, 20 h; Potency, µM (titrated, usually from 53.6 µM), most hits filed as inhibitors; 310,000 compounds, 5.4% hits; AID 2551, 2010; further: nearly all actives have a fitted effect of over 60% in size
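A Gal4/UAS one-hybrid system in insect cells: metallothionein-promoter Gal4–ROR gamma fusion plus Photinus luciferase reporter. Copper sulfate 700 uM final, 20 hr ambient incubation, luminescent detection after 10 min with reagent.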
Each line names hits and unclear results; the compound was inactive in the other large screens. Unless noted, the call rests on the fitted dose curve; in most records, active means well fitted curve in the direction sought with a large enough effect; inconclusive means small, poorly fitted or top-dose-only effect, or another doubt; inactive means no such curve, though single readings can be large; an effect the other way counts as inactive or inconclusive.

COc1cc(SC)ccc1C(=O)Nc1ccon1	PLK1 PBD block inconclusive, ALDH1A1 block 20µM
FC(F)(F)c1cccc(NC(=S)NNC(=S)Nc2ccc(Cl)cc2)c1	Sfp inh 25.1µM (no result: PLK1 PBD block, ALDH1A1 block)
CC(C)(C)N1C(=O)c2ccccc2NC(=O)C1C(=O)NCCOc1ccccc1 (stereo not drawn)	none (no result: ALDH1A1 block, VP16 counter, Sfp inh, RORgamma inh)
Cc1cc2c(cc1C)-n1nnnc1C(N1CCN(CC(=O)NC(C)C)CC1)C(=O)N2 (stereo not drawn)	none (no result: ALDH1A1 block, VP16 counter, Sfp inh, RORgamma inh)
CCCNC(=O)c1nc(C)n(-c2cc(Cl)ccc2Cl)n1	PLK1 PBD block 21.2µM
COc1ccc(-c2nc3cnc(N4CCNCC4)nc3n(CCC#N)c2=O)cc1	ALDH1A1 block inconclusive, VP16 counter inconclusive, RORgamma inh inconclusive (no result: PLK1 PBD block)
CC(C)c1cccc(-c2ccc3c(c2)S(=O)(=O)c2cccc(C(=O)NCc4ccco4)c2C3=O)c1	PLK1 PBD block 42.3µM (no result: ALDH1A1 block, VP16 counter, Sfp inh, RORgamma inh)
COc1ccc(C(=O)N/N=C/c2sc3ccccc3c2O)cc1	VP16 counter 3.98µM, RORgamma inh 2.24µM
S=C(Nc1ccccn1)Nc1ccccc1Cl	none
COc1ccccc1NC(=O)CCCCC(=O)Nc1ccccc1OC	none (no result: ALDH1A1 block)
CCOc1ccc(C2NC(=O)C(C#N)=C(S)N2c2ccc(OC)cc2)cc1OC (stereo not drawn)	PLK1 PBD block inconclusive, ALDH1A1 block 20µM, Sfp inh 28µM
CN1C(=O)/C(=C/c2ccc(O)c([N+](=O)[O-])c2)N(C)C1=S	Sfp inh inconclusive
S=c1[nH]nc(-c2cccnc2)n1/N=C/c1cccs1	ALDH1A1 block inconclusive, RORgamma inh inconclusive
O=C(NC1CC2CCCC(C1)N2Cc1cccs1)c1ccc([N+](=O)[O-])cc1 (stereo not drawn)	none (no result: PLK1 PBD block)
C=Cc1c(C)c2cc3nc(cc4[nH]c(cc5nc(cc1[nH]2)C(C)=C5CCC(=O)O)c(CCC(=O)OC)c4C)[C@@]1(C)C3=CC=C(C(=O)OC)[C@H]1C(=O)OC (tested in a mixture with another compound)	Sfp inh inconclusive (no result: PLK1 PBD block)
CCC(=O)NC(=S)Nc1ccccc1OC	PLK1 PBD block 24µM, VP16 counter inconclusive, RORgamma inh inconclusive
CCCC(=O)N=c1sc2c(OC)ccc(OC)c2n1C	none
O=C1c2ccccc2C(Nc2ccc(S(=O)(=O)N3CCCCC3)cc2)N1Cc1ccco1 (stereo not drawn)	ALDH1A1 block inconclusive, Sfp inh 40µM
Cc1ccccc1Cn1c(CN2CCN(C(=O)c3ccco3)CC2)nc2c1c(=O)n(C)c(=O)n2C	ALDH1A1 block inconclusive
COc1cc(-c2nc(-c3ccccc3)c(-c3ccc(F)cc3)[nH]2)cc2c1OCO2	ALDH1A1 block inconclusive
CCn1c2ccccc2c2nnc(NN)nc21	ALDH1A1 block 16µM, RORgamma inh inconclusive
COC(=O)c1cn(C(=O)c2ccccc2)c2ccccc12	ALDH1A1 block 6.31µM
C[C@@](N)(Cc1ccc(O)cc1)C(=O)O	none (no result: PLK1 PBD block)
CC(=O)N1c2ccccc2N=C(c2ccc3c(c2)OCO3)C1C(=O)NCc1ccccc1 (stereo not drawn)	none (no result: ALDH1A1 block, VP16 counter, Sfp inh, RORgamma inh)
CS(=O)(=O)c1ccccc1-c1nnc(NC(=O)Cc2ccccc2)o1	VP16 counter inconclusive, RORgamma inh 11µM (no result: ALDH1A1 block)
COc1cc2c(cc1OC)-c1c(oc3cc(O)cc(O)c3c1=O)CO2	VP16 counter 20µM, RORgamma inh inconclusive (no result: PLK1 PBD block)
Cc1ccc(OCCn2c(=S)[nH]c3c(N)ncnc32)cc1	ALDH1A1 block 7.94µM, RORgamma inh inconclusive
Cc1cc(N=Cc2c(O)n(-c3cccc(C(F)(F)F)c3)c(=O)c3ccccc23)no1	Sfp inh 63µM
Cc1ccc(/C=C/C(=O)NCc2ccco2)o1	ALDH1A1 block inconclusive, Sfp inh 32µM (no result: PLK1 PBD block)
CC(OC(=O)c1ccc(S(=O)(=O)NCc2ccco2)cc1)C(=O)Nc1ccc(Cl)cn1 (stereo not drawn)	RORgamma inh inconclusive
O=S(=O)(O)c1cc(O)c2c(O)c(N=Nc3cc(Cl)ccc3O)c(S(=O)(=O)O)cc2c1	PLK1 PBD block 24µM, VP16 counter inconclusive, Sfp inh inconclusive, RORgamma inh inconclusive (no result: ALDH1A1 block)
CCCCc1ccc(-c2nc(-c3ccncc3)no2)cc1	ALDH1A1 block 6.31µM
Cc1ccc(NC(=O)CN(C)S(=O)(=O)c2cccs2)cc1F	RORgamma inh inconclusive
O=c1cnc2cncnc2n1Cc1ccccc1Cl	ALDH1A1 block 3.5µM (no result: PLK1 PBD block)
CCOc1ccc(CN(C(=O)c2cc(=O)c3cc(C)cc(C)c3o2)C2CCS(=O)(=O)C2)cc1 (stereo not drawn)	none (no result: ALDH1A1 block)
O=C1c2ccccc2C(=O)N1OCc1ccccc1[N+](=O)[O-]	ALDH1A1 block 25µM, Sfp inh inconclusive
O=[N+]([O-])c1ccccc1CNCCO	none (no result: ALDH1A1 block, VP16 counter, Sfp inh, RORgamma inh)
CCOC(=O)C1=C(SCC)c2cc3c(n2C1=O)CCCC3	ALDH1A1 block inconclusive, RORgamma inh inconclusive
COC(=O)c1oc(-c2ccc(Cl)cc2)nc1C	ALDH1A1 block 25µM
CN(C)c1ncc2nc(-c3ccccc3)c(=O)n(C[C@H]3CCCO3)c2n1	ALDH1A1 block inconclusive (no result: PLK1 PBD block)
Cc1ccc(C)c(NC(=S)NC(NC(=O)Cc2ccccc2)C(Cl)(Cl)Cl)c1 (stereo not drawn)	PLK1 PBD block inconclusive, ALDH1A1 block inconclusive, VP16 counter inconclusive, RORgamma inh inconclusive
COCCCN(C(=S)Nc1cc(Cl)cc(Cl)c1)C(C)c1ccncc1 (stereo not drawn)	PLK1 PBD block 21µM, VP16 counter inconclusive, Sfp inh 25µM, RORgamma inh inconclusive
COCC(C)N=C1NN=C(c2c[nH]c3ccccc23)CS1 (stereo not drawn)	VP16 counter inconclusive, Sfp inh inconclusive, RORgamma inh inconclusive
COc1ccc(/C=C/C(=O)c2ccccc2)cc1COc1ccccc1F	VP16 counter inconclusive, Sfp inh 89µM
COc1ccccc1NC(=O)N(C)C[C@H]1Oc2ncc(C#CCN(C)C)cc2C(=O)N([C@H](C)CO)C[C@H]1C	none (no result: ALDH1A1 block, VP16 counter, Sfp inh, RORgamma inh)
CCN(CC)c1ccc(C(=O)OCC(=O)N(C(C)C)C(C)C)cc1	none
COC(=O)c1cccc(-n2c(C)cc(C=O)c2C)c1	ALDH1A1 block 7.94µM
O=C(CN1C(=O)c2cccc3cccc1c23)NCc1cccnc1	none
COc1cccc(Cn2c(C(C)n3c(-c4cnccn4)nc4ccccc43)nc3ccccc32)c1 (stereo not drawn)	none (no result: ALDH1A1 block, VP16 counter, Sfp inh, RORgamma inh)
COCCN(Cc1cc2cc3c(cc2nc1Cl)OCO3)C(=O)c1ccc(C)cc1	VP16 counter inconclusive, RORgamma inh 1.6µM
O=C(Nc1nc2ccc(F)cc2s1)c1cccc(S(=O)(=O)N2CCc3ccccc32)c1	ALDH1A1 block inconclusive, RORgamma inh inconclusive
Nc1nc(-c2ccc3c(c2)NC(=O)CO3)cs1	PLK1 PBD block inconclusive, ALDH1A1 block 3.16µM, Sfp inh inconclusive, RORgamma inh inconclusive
O=C(c1ccc(Cc2nc3ccccc3[nH]2)cc1)N1CCOCC1	none (no result: PLK1 PBD block, VP16 counter, Sfp inh, RORgamma inh)
S=C1N[C@H](c2ccccc2)N[C@H](c2ccccc2)S1	ALDH1A1 block 3.16µM (no result: PLK1 PBD block, VP16 counter, Sfp inh, RORgamma inh)
O=S(=O)(Nc1ncccn1)c1ccc(NC(=S)NCc2ccco2)cc1	PLK1 PBD block inconclusive, ALDH1A1 block inconclusive, Sfp inh inconclusive
